Experimental data as given in PubChem BioAssay (NCATS).
Inconclusive results are not listed. A call without a number means that no potency is given here. Active and inactive are the calls of the source. Calls follow the shape of the dose curve; as a rule, active = well fitted cell-killing curve with a large enough effect; inconclusive = small, poorly fitted or top-dose-only effect, or effect the other way; inactive = flat fitted curve, though single readings scatter. Where a SMILES comes first, the peptide text is derived from it.

These molecules were tested on CAOV3 (assay: Primary qHTS to identify gynecologic anti-cancer compounds using libraries of approved drugs and bioactive compounds (AID 1345084; also: nearly all actives have a fitted effect of over 55% in size)). Conditions: Gynecologic cancer cell panel viability, ATPlite luminescence, 48 h; series mostly up to 57.5 µM.
Excerpt: National Center for Advancing Translational Sciences [NCATS] Assay Overview: Chemotherapeutic drug responses vary from cancer to cancer and from patient to patient. These variations could be caused by a number of factors including patient genomic background, tumor mutations, tumor heterogeneity, and aspects of drug treatment. Chemotherapeutic drug resistance is also a common issue and can lead to ineffective treatment and patient death. Here we have profiled the cell killing effects of thousands of compounds to characterize the responses in three gynecological cancers, identify cancer-selective compounds, and understand the diversity of responses to these compounds from pan-cancer suppressors to single cell line selective compounds. In this assay, we screened a 7,914 compound drug library that included approved drug and bioactive compounds in six ovarian, three cervical, and […] placental cancer cell lines using the ATPlite assay for cell viability. […] The cervical cancer cell lines included HeLa, Ca Ski, and C-33 A. The placental cancer cell lines included JEG-3. HEK 293T cells were used as the control cell line to determine the selectivity index. ATPlite is a luminescence based assay reliant on the conversion of a luciferase substrate to light in the presence of ATP. As a cytotoxic compound will suppress growth and decrease the number of cells, the concentration of ATP will decrease, and less light signal will be detected in the well.
Assay Protocol Summary: 1,000 cells in 4 uL of media were dispensed into white, solid bottom 1536-well plates using a Multidrop Combi (Thermo Scientific). The Assay plates were incubated for 16 hours at 37 C with 5% CO2 in assay plates, followed by the addition of 23 nL of DMSO or drug dissolved in DMSO. Each compound was assayed in five concentrations (0.092, 0.46, 2.3, 11.5, and 57.5 uM), using the automated Wako 1536 Pin Tool workstation and incubated at 37 C with 5% CO2 48 hours. 4 uL of ATPlite, the ATP monitoring reagent, was then added to the each well of the assay plates using the Multidrop Combi reagent dispenser followed by incubation for 15 minutes at room temperature. The resulting luminescence was measured using the ViewLux plate reader.

Structure (SMILES) | Potency
C1N2CN3CN1CN(C2)C3 | inactive
CC1CCCCN1CCCOC(=O)c1ccc(OC2CCCCC2)cc1 (stereo not given) | inactive
CCOC(=O)c1ccc(NC(=O)CN2CCCCC2)cc1 | inactive
CCCCC(=O)OCC(=O)[C@H]1[C@H](C)C[C@H]2[C@@H]3C[C@H](F)C4=CC(=O)C=C[C@]4(C)[C@@]3(F)[C@@H](O)C[C@@]21C | inactive
Cc1ncc([N+](=O)[O-])n1C | inactive
CN(C)CCOC1=Cc2ccccc2Sc2ccc(Cl)cc21 | inactive
CC(=O)N[C@@H](CO)C(=O)N[C@@H](CC(=O)O)C(=O)N[C@@H](CCCCN)C(=O)N1CCC[C@H]1C(=O)O (Ac-SDKP-OH) | inactive
NCC(=O)O | inactive
CC1(C)OC(=O)Nc2ccc(Br)cc21 | inactive
CC(C)(C)C1CCC(CC2=C(O)c3ccccc3C(=O)C2=O)CC1 (stereo not given) | inactive
Oc1ccccc1-c1nnco1 | inactive
O=C(CCOCCOCCOCCOCCC(=O)Nc1c(I)cc(I)c(C(=O)O)c1I)Nc1c(I)cc(I)c(C(=O)O)c1I | inactive
c1ccc(C(O[C@H]2CCCN(CCc3ccc4c(c3)OCO4)C2)c2ccccc2)cc1 | inactive
Cc1cc(CCCOc2c(C)cc(-c3noc(C(F)(F)F)n3)cc2C)on1 | inactive
O=C(O)C1CCC1 | inactive
O=C1CC2(CCCC2)CC(=O)N1 | inactive
Cc1cccc(C)c1NC(=O)c1cc(S(N)(=O)=O)c(Cl)cc1O | inactive
O=S(=O)(O)c1ccc2nc(-c3ccccc3)[nH]c2c1 | inactive
COc1ccc(CCC(C)=O)cc1 | inactive
Cc1c(N)cccc1C(F)(F)F | inactive

Structure (SMILES) | Potency
CCOC(=O)N1CCC(Nc2ccc(Cl)cc2N)CC1 | inactive
CCOC(=O)Cn1cccc1-c1nc(-c2ccc(OC)cc2)c(-c2ccc(OC)cc2)s1 | inactive
O=C(NN1CCCC1)NS(=O)(=O)c1ccc(Cl)cc1 | inactive
CC(C)CCCC(C)NCCC(C)C (stereo not given) | inactive
CN1[C@@H]2CC[C@H]1CC(NC(=O)n1c(=O)[nH]c3ccccc31)C2 (stereo not given in full) | inactive
O=C(Nc1ccc(S(=O)(=O)N2CCOCC2)cc1)c1cc(Cl)ccc1NS(=O)(=O)c1ccc(Cl)s1 | inactive
OCCc1ccccc1 | inactive
CCC(=O)O[C@H]1[C@H](O[C@@H]2[C@@H](C)[C@H](O[C@H]3C[C@@](C)(OC)[C@@H](O)[C@H](C)O3)[C@@H](C)C(=O)O[C@H](CC)[C@@](C)(O)[C@H](O)[C@@H](C)C(=O)[C@H](C)C[C@@]2(C)O)O[C@H](C)C[C@@H]1N(C)C | inactive
CCCCOC(=O)CCCCCCCCC(=O)OCCCC | inactive
O=[N+]([O-])c1ccc(-c2nc(-c3ccc(F)cc3)c(-c3ccncc3)[nH]2)cc1 | inactive
O=C(COCCOCCOCC(=O)Nc1c(I)cc(I)c(C(=O)O)c1I)Nc1c(I)cc(I)c(C(=O)O)c1I | inactive
Cc1ccc(/C=N/n2c(-c3ccccc3)csc2=S)cc1 | inactive
CCCCCN(CCCOC)C(=O)C(CCC(=O)O)NC(=O)c1ccc(Cl)c(Cl)c1 (stereo not given) | inactive
CCCCCC[C@@H](CCC)C(=O)O | inactive
C[N+]1(C)CCC(OC(=O)C(O)(c2ccccc2)C2CCCC2)C1 (stereo not given) | inactive
COC(=O)c1c(Cl)c(Cl)c(C(=O)OC)c(Cl)c1Cl | inactive
Nc1cc(C(F)(F)F)ccc1S | inactive
C/C(=N/NC(=O)c1ccncc1)C(=O)O | inactive
Nc1c(NC/C=C\COc2cc(CN3CCCCC3)ccn2)c(=O)c1=O | inactive
CCCC(=O)OCOC(=O)C1=C(C)NC(C)=C(C(=O)OC)C1c1cccc(Cl)c1Cl (stereo not given) | inactive
